Laboratory results from PubChem BioAssay AID743395 (Broad Institute, 2014).
About 480 (40%) of roughly 1,200 compounds were called active. How the calls were made is not given here. The set was probably picked from earlier hits. The list is a sample of the results. Measured potencies and affinities stand elsewhere.

Assay: viability loss in human hepatoma cells – cell-based, CellTiter-Glo luminescence, cherry-pick, set 2, cytotoxicity control, dose response (AID 743395)
Conditions: HepG2 viability, CellTiter-Glo ATP luminescence, 72 h; series mostly up to 26 µM
For `CN(CC(=O)Nc1ccc(Cl)c(C(F)(F)F)c1)C(=O)CCN1C(=O)C2CCCCC2C1=O` (configuration not stated), the outcome was “inactive”. For `CCOC(=O)c1nc(C)sc1-c1ccnn1S(=O)(=O)c1ccccc1C(F)(F)F`, the outcome was “inactive”. For `CC(=O)c1c(C)[nH]c(C(=O)OCC(=O)NCc2ccc(Cl)cc2)c1C`, the outcome was “inactive”. With `O=C1NCCc2c1[nH]c1ccc([N+](=O)[O-])cc21` the outcome was “inactive”. In the case of `O=C(CCNC(=O)c1ccco1)Nc1nc(-c2ccccc2)cs1`, the outcome is reported as “inactive”. With `COc1ccc2c(c1)/C(=C/c1cc(OC)c(OC)c(OC)c1)C(=O)N2` the outcome was “inactive”. With `COc1cc(/C=C2\SC(=Nc3ccc(Cl)c(C(=O)O)c3)NC2=O)c(Br)c(Br)c1O` the outcome was “inactive”. With `Cc1nn(C2CCS(=O)(=O)C2)c2nc(C3CC3)cc(C(=O)Nc3cccc(C#N)c3)c12` (configuration not stated) the outcome was “inactive”. In the case of `COc1ccc(C#Cc2ccc3c(c2)O[C@H](CN(C)C(=O)Nc2cccc(OC)c2)[C@H](C)CN([C@H](C)CO)S3(=O)=O)cc1`, the outcome is reported as “inactive”. In the case of `COc1ccc(NC(=O)C(=O)c2cn(CC(=O)N3CCCC3)c3ccccc23)cc1OC`, the outcome is reported as “inactive”. For `COc1ccc(CNCC(=O)Nc2ccccc2-n2cccc2)cc1`, the outcome was “inactive”. In the case of `CCCCNC(=O)c1onc(CSc2ccccc2C)c1C(=O)O`, the outcome is reported as “inactive”. In the case of `COc1cccc(C2=CC(c3ccccc3)n3nnnc3N2)c1` (configuration not stated), the outcome is reported as “inactive”. For `CCOc1cc(N2CCOCC2)c(OCC)cc1NC(=O)CN1C(=O)NC2(CCCCC2)C1=O`, the outcome was “inactive”. In the case of `COCCCN=C1NN=C(c2cc(C)n(Cc3ccccc3Cl)c2C)CS1`, the outcome is reported as “inactive”. With `C[C@H]1CNC(=O)c2c(C(=O)Nc3ccc(CNC(=O)OC(C)(C)C)cc3)ncn21` the outcome was “inactive”. In the case of `C[C@H]1CN([C@@H](C)CO)S(=O)(=O)c2ccc(C#Cc3cccc(F)c3)cc2O[C@H]1CN(C)C(=O)NC1CCCCC1`, the outcome is reported as “inactive”. With `C[C@H](CO)N1C[C@H](C)[C@H](CN(C)C(=O)NC2CCCC2)Oc2cc(C#Cc3ccc(F)cc3)ccc2S1(=O)=O` the outcome was “inactive”. For `C[C@@H]1CN([C@H](C)CO)S(=O)(=O)c2ccc(C#Cc3cccc(F)c3)cc2O[C@@H]1CN(C)C(=O)NC1CCCCC1`, the outcome was “inactive”. In the case of `CC(=O)N(C)C[C@@H]1Oc2cc(C#Cc3ccc(F)cc3)ccc2S(=O)(=O)N([C@H](C)CO)C[C@@H]1C`, the outcome is reported as “inactive”. With `C[C@H](CO)N1C[C@H](C)[C@H](CN(C)C(=O)NC2CCCCC2)Oc2cc(C#Cc3ccc(F)cc3)ccc2S1(=O)=O` the outcome was “inactive”. In the case of `C[C@H](CO)N1C[C@H](C)[C@@H](CN(C)C(=O)NC2CCCCC2)Oc2cc(C#Cc3ccc(F)cc3)ccc2S1(=O)=O`, the outcome is reported as “inactive”. With `Cc1cccc2c(N=Nc3ccc(S(=O)(=O)Nc4ccc(Cl)cc4)cc3[N+](=O)[O-])c(O)[nH]c12` the outcome was “inactive”. In the case of `Cc1ccc(-c2nc(CSCC(=O)Nc3cc(C)on3)c(C)o2)cc1`, the outcome is reported as “inactive”. For `COc1ccc(C#Cc2ccc3c(c2)O[C@@H](CN(C)C(=O)Nc2cccc(OC)c2)[C@H](C)CN([C@H](C)CO)S3(=O)=O)cc1`, the outcome was “inactive”. For `CO[C@@H]1CN(C)C(=O)c2cc(NC(=O)Nc3c(C)noc3C)ccc2OC[C@@H](C)N(C)C[C@@H]1C`, the outcome was “inactive”. In the case of `Cc1cccc(OCCNC(=O)c2ccc(Cl)c(S(=O)(=O)NCc3cccnc3)c2)c1`, the outcome is reported as “inactive”. For `Cc1ccc(S(=O)(=O)NCc2ccccc2)cc1C(=O)N1CC(C)CC(C)C1` (configuration not stated), the outcome was “inactive”. With `N=c1sccn1CC(=O)Nc1ccc(S(N)(=O)=O)cc1` the outcome was “inactive”. For `COC(=O)C[C@@H]1CC[C@@H]2[C@H](COc3ccc(NC(=O)c4ccc(C(F)(F)F)cc4)cc3C(=O)N2C)O1`, the outcome was “inactive”. In the case of `NS(=O)(=O)c1ccc(CNc2ccc3ccccc3n2)cc1`, the outcome is reported as “inactive”. In the case of `O=C(CN(Cc1ccccc1)S(=O)(=O)c1ccc(F)cc1)NCc1cccnc1`, the outcome is reported as “inactive”. In the case of `COC(=O)c1ccsc1NC(=O)c1ccccc1`, the outcome is reported as “inactive”. With `CCN(C(=O)COC(=O)c1cc(-c2ccccc2)nc2c1c(C)nn2-c1ccc(C)cc1)C1CCS(=O)(=O)C1` (configuration not stated) the outcome was “inactive”. For `CC(C)c1ccc(CN2CCN(S(=O)(=O)c3ccc(Cl)s3)CC2)cc1`, the outcome was “inactive”. For `Cc1cc(C)cc(C(=O)NCC(=O)OCc2cc([N+](=O)[O-])cc3c2OCOC3)c1`, the outcome was “inactive”. With `CCN(CC)C(=S)SSC(=S)N(CC)CC` the outcome was “inactive”. With `Cc1cc2c(cc(C(=O)OC(C)C(=O)NCc3ccc(F)cc3)n2C)o1` (configuration not stated) the outcome was “inactive”. In the case of `CCN(CC)CCn1c2c(c(SCC(=O)Nc3ccc(F)c(F)c3)nc1=O)CCC2`, the outcome is reported as “inactive”. For `COc1cc(C(=O)OCCc2cc3ccccc3c(=O)o2)cc(OC)c1OC`, the outcome was “inactive”. In the case of `O=C1c2ccccc2C(=O)N1Cc1cnc(N2CCN(c3ccccc3)CC2)s1`, the outcome is reported as “inactive”. For `CCOC(=O)c1cnc(COc2ccc(OC)cc2)[nH]c1=O`, the outcome was “inactive”. For `S=C(NCCc1ccccc1)Nc1nccs1`, the outcome was “inactive”. For `COc1ccc(NS(=O)(=O)c2cc(NC(=O)Cc3c(F)cccc3Cl)ccc2OC)cc1`, the outcome was “inactive”. In the case of `O=S(=O)(c1ccc(Br)cc1)N1CCCc2ccccc21`, the outcome is reported as “inactive”. For `CC1CN(S(=O)(=O)c2ccc(C(=O)N3CCc4ccccc43)cc2)CC(C)O1` (configuration not stated), the outcome was “inactive”. For `C[C@H](CO)N1C[C@H](C)[C@H](CN(C)C(=O)c2ccc3c(c2)OCO3)Oc2cc(C#Cc3ccccc3F)ccc2S1(=O)=O`, the outcome was “inactive”. In the case of `COc1ccc(C)cc1NC(=O)C(OC(=O)c1ccc(Cl)c(S(=O)(=O)N(C)c2ccccc2)c1)c1ccccc1` (configuration not stated), the outcome is reported as “inactive”. In the case of `O=c1c(O)c(-c2cccs2)oc2ccc(Cl)cc12`, the outcome is reported as “inactive”. For `O=C(NCCCN1CCCC1=O)c1cc(S(=O)(=O)N2CCOCC2)c(Cl)cc1Cl`, the outcome was “inactive”. In the case of `CC(C)Oc1ccc(S(=O)(=O)N2CCOCC2)cc1NC(=O)CCCSc1ccccc1`, the outcome is reported as “inactive”. With `c1ccc2c(c1)N1CCCN=C1N2CCN1CCCCC1` the outcome was “inactive”. With `COc1ccc(NC(=O)N(C)C[C@@H]2Oc3cc(C#CCC(C)C)ccc3S(=O)(=O)N([C@H](C)CO)C[C@@H]2C)cc1` the outcome was “inactive”. With `Cc1ccc(S(=O)(=O)N2CCOCC2)cc1NC(=O)CSc1nnc(COc2ccccc2F)n1N` the outcome was “inactive”. For `O=C(NCC(c1cccs1)N1CCOCC1)c1ccc(OCc2ccccc2)cc1` (configuration not stated), the outcome was “inactive”. With `CCOC(=O)[C@H](CCc1ccccc1)N[C@@H](C)C(=O)N1[C@H](C(=O)O)C[C@@H]2CCC[C@@H]21` the outcome was “inactive”. With `CCOc1ccc(NS(=O)(=O)c2cc(NC(=O)CCNC(=O)c3ccco3)ccc2OC)cc1` the outcome was “inactive”. With `CC(=O)OCC(=O)NCCCOc1cccc(CN2CCCCC2)c1` the outcome was “inactive”. For `Cc1c(C)c2c(OCC(=O)N3CCC(O)CC3)cc3c(c2oc1=O)CCC(C)(C)O3`, the outcome was “inactive”. In the case of `CN(Cc1cccs1)C(=O)c1cccc(S(=O)(=O)N2CCCCCC2)c1`, the outcome is reported as “inactive”. For `CCOc1ccc(C(=O)N[C@H](C(=O)Nc2cccc(S(=O)(=O)N3CCCCC3)c2)C(C)C)cc1`, the outcome was “inactive”. With `COC(CNC(=O)[C@H](Cc1ccccc1)N1Cc2ccccc2C1=O)OC` the outcome was “inactive”. For `CC(C(=O)O)N(C(=O)c1ccccc1)c1ccc(F)cc1` (configuration not stated), the outcome was “inactive”. For `O=C(NCCC1CCCCN1S(=O)(=O)c1cccs1)C(=O)Nc1ccc(F)cc1F` (configuration not stated), the outcome was “inactive”. In the case of `COc1ccc(NC(=O)C2CCCN2C(=O)Nc2cccc(F)c2)cc1` (configuration not stated), the outcome is reported as “inactive”. With `Cc1ccc(OCC(=O)Nc2ccc(CN3CCCCC3)cc2)c(C)c1` the outcome was “inactive”. In the case of `CCN(CC)C1=CC2=CC(=C(C#N)C#N)CCC2CC1` (configuration not stated), the outcome is reported as “inactive”. In the case of `N#CC(C#N)=C1C=C2C=C(N3CCOCC3)CCC2CC1` (configuration not stated), the outcome is reported as “inactive”. In the case of `CC12CCC3c4ccc(O)cc4CCC3C1CCC2=O` (configuration not stated), the outcome is reported as “inactive”. In the case of `C#C[C@]1(O)CC[C@H]2[C@@H]3CCc4cc(OC)ccc4[C@H]3CC[C@@]21C`, the outcome is reported as “inactive”. With `COc1cccc(C#Cc2ccc3c(c2)O[C@@H](CN(C)C(=O)c2ccccn2)[C@H](C)CN([C@@H](C)CO)S3(=O)=O)c1` the outcome was “inactive”. In the case of `O=C(O)COC(=O)Cc1ccccc1Nc1c(Cl)cccc1Cl`, the outcome is reported as “inactive”. With `Cc1ccc(C(=O)Nc2cccc(C(F)(F)F)c2)cc1Nc1cnccn1` the outcome was “inactive”. In the case of `CC(=O)c1cc(NC(=O)c2cccc(C(F)(F)F)c2)c(=O)oc1C`, the outcome is reported as “inactive”. In the case of `COCCNc1nc(Nc2ccc(C)cc2C)c2sccc2n1`, the outcome is reported as “inactive”. With `Cn1cccc1C(=O)OCC(=O)NCc1ccc2c(c1)OCO2` the outcome was “inactive”. In the case of `CC(=O)NS(=O)(=O)c1ccc(NC(=O)CSc2ccc(Cl)cc2)cc1`, the outcome is reported as “inactive”. For `CC(C)(C)C(=O)Nc1ccc(S(=O)(=O)NC2=NCCCCC2)cc1`, the outcome was “inactive”. With `Cc1ccc(S(=O)(=O)Nc2cc(C)cc(CCNC=O)c2C)cc1` the outcome was “inactive”. With `Cc1cc(O)cc2c1C1CCC3(C)C(=O)CCC3C1C=C2` (configuration not stated) the outcome was “inactive”. In the case of `COc1ccc(-c2oc3ccc(-c4cc(OC)c(OC)c(OC)c4)cc3c2C#Cc2ccccn2)cc1`, the outcome is reported as “inactive”. For `COc1ccc(CCn2c(NN=C(C)C)nc3c2c(=O)[nH]c(=O)n3C)cc1`, the outcome was “inactive”. With `CCCCNC(=O)CSc1nc2ccc(C)cc2[nH]1` the outcome was “inactive”. In the case of `COC(=O)c1ccc(C(=O)NC2CCCc3c2cnn3-c2cc(F)cc(F)c2)nc1` (configuration not stated), the outcome is reported as “inactive”. In the case of `COC(=O)C1=CN(c2ccc3c(c2)OCO3)C(N)=C(C#N)C1c1cccc(F)c1` (configuration not stated), the outcome is reported as “inactive”. In the case of `COc1cccc(NC(=O)c2cnc(SCC(=O)NCc3ccc4c(c3)OCO4)n(C)c2=O)c1`, the outcome is reported as “inactive”. With `OC[C@@H]1[C@@H](c2ccc(C#CC3(O)CCCC3)cc2)[C@H]2CN(Cc3ccccc3F)CCCCN12` the outcome was “inactive”. With `C/C=C/c1ccc([C@@H]2[C@H](CO)N3CCCCN(S(=O)(=O)c4ccccc4)C[C@@H]23)cc1` the outcome was “inactive”. With `O=C(Nc1ccccc1)N1C[C@H]2[C@@H](c3ccccc31)[C@H](CO)N2C(=O)c1ccccn1` the outcome was “inactive”. With `O=C(Nc1ccc(F)cc1)N1CCCCN2[C@H](C1)[C@H](c1ccc(-c3cccc(F)c3)cc1)[C@@H]2CO` the outcome was “inactive”. For `CCOc1ccc(NC(=O)CN(c2ccc([N+](=O)[O-])cc2)S(=O)(=O)c2ccccc2)cc1`, the outcome was “inactive”. For `Cc1ccc(NC(=O)Cc2nc(-c3c[nH]c(C(=O)N4CCCC4)c3)cs2)c(C)c1`, the outcome was “inactive”.
